Experimental data: PubChem BioAssay (NCI)
About 83,000 compounds went through this panel and 20% of them were active in at least one assay; those are over-represented in the sample as a whole.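 Activity criterion: percent growth below 10, measured after cells in 96-well plates were exposed to a single compound concentration for 48 hours.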 Calls of active or inactive are those of the source.

Assays:
Test in all cases: NCI-60 one-dose screen, 48 h (100 = growth as untreated, 0 = no growth, -100 = all killed)
Conditions in all cases: 10 µM unless noted
HCT-15 colon = tested on: HCT-15 colon
HT29 colon = tested on: HT29 colon
SNB-75 CNS = tested on: SNB-75 CNS
SNB-19 CNS = tested on: SNB-19 CNS
U251 CNS = tested on: U251 CNS
PC-3 prostate = tested on: PC-3 prostate
SK-MEL-5 melanoma = tested on: SK-MEL-5 melanoma
UACC-62 melanoma = tested on: UACC-62 melanoma
LOX IMVI melanoma = tested on: LOX IMVI melanoma
SK-MEL-28 melanoma = tested on: SK-MEL-28 melanoma
SK-MEL-2 melanoma = tested on: SK-MEL-2 melanoma
EKVX NSCLC = tested on: EKVX NSCLC
SN12C renal = tested on: SN12C renal
UO-31 renal = tested on: UO-31 renal
TK-10 renal = tested on: TK-10 renal
ACHN renal = tested on: ACHN renal
A498 renal = tested on: A498 renal
CCRF-CEM leukemia = tested on: CCRF-CEM leukemia
MOLT-4 leukemia = tested on: MOLT-4 leukemia

Measured: growth

CCCc1nn2c(CCC(=O)c3nc4ccc([N+](=O)[O-])cc4[nH]3)nnc2s1
inactive: HCT-15 colon 100% | HT29 colon 106% | SNB-75 CNS 97.2% | SNB-19 CNS 109% | U251 CNS 108% | PC-3 prostate 100% | SK-MEL-5 melanoma 119% | UACC-62 melanoma 98.7% | LOX IMVI melanoma 95.5% | SK-MEL-28 melanoma 103% | SK-MEL-2 melanoma 87.5% | EKVX NSCLC 95.6% | SN12C renal 101% | UO-31 renal 80.7% | TK-10 renal 133% | ACHN renal 102% | A498 renal 123% | CCRF-CEM leukemia 109%

C[C@H]1C=C(C[C@@H](O)CCCCCCCCCC[C@@H](O)[C@H]2CCC(=O)O2)C(=O)O1
inactive: HCT-15 colon 108% | HT29 colon 109% | SNB-75 CNS 115% | SNB-19 CNS 96.7% | U251 CNS 99.5% | PC-3 prostate 89.4% | SK-MEL-5 melanoma 95.9% | UACC-62 melanoma 92.2% | LOX IMVI melanoma 90.5% | SK-MEL-28 melanoma 124% | SK-MEL-2 melanoma 80.2% | EKVX NSCLC 91% | SN12C renal 117% | UO-31 renal 82% | TK-10 renal 100% | ACHN renal 96.8% | A498 renal 163% | CCRF-CEM leukemia 78.5%

Nc1nc(=S)ss1
inactive: HCT-15 colon 91.8% | HT29 colon 105% | SNB-75 CNS 89.3% | SNB-19 CNS 103% | U251 CNS 107% | PC-3 prostate 90.7% | SK-MEL-5 melanoma 110% | UACC-62 melanoma 95.4% | LOX IMVI melanoma 103% | SK-MEL-28 melanoma 113% | SK-MEL-2 melanoma 109% | EKVX NSCLC 108% | SN12C renal 97.7% | UO-31 renal 95.4% | TK-10 renal 108% | ACHN renal 109% | A498 renal 92.5% | CCRF-CEM leukemia 109%

C=C1C(=O)O[C@H]2[C@H]1CC/C(CNC(=O)/C1=C/CC[C@@]3(C)O[C@H]3[C@H]3OC(=O)C(=C)[C@@H]3CC1)=C\CC[C@@]1(C)O[C@@H]21
inactive: HCT-15 colon 93.7% | HT29 colon 95.4% | SNB-75 CNS 86.3% | SNB-19 CNS 97.6% | U251 CNS 94.2% | PC-3 prostate 99% | SK-MEL-5 melanoma 97.2% | UACC-62 melanoma 85.1% | LOX IMVI melanoma 88.2% | SK-MEL-28 melanoma 96.2% | SK-MEL-2 melanoma 88.7% | EKVX NSCLC 86.2% | SN12C renal 96.7% | UO-31 renal 95.5% | TK-10 renal 102% | ACHN renal 97.6% | A498 renal 94.6% | CCRF-CEM leukemia 42.6% | MOLT-4 leukemia 93.5%

O=C(COc1ccc(Cl)cc1Cl)N1N=C(c2ccc(Cl)cc2Cl)CC1(O)c1cc(F)c(Cl)cc1Cl (stereo unspecified)
inactive: HCT-15 colon 158% | HT29 colon 116% | SNB-75 CNS 108% | SNB-19 CNS 88% | U251 CNS 131% | PC-3 prostate 102% | SK-MEL-5 melanoma 80.8% | UACC-62 melanoma 156% | LOX IMVI melanoma 128% | SK-MEL-28 melanoma 141% | SK-MEL-2 melanoma 95.3% | EKVX NSCLC 87.7% | SN12C renal 155% | UO-31 renal 76.3% | TK-10 renal 139% | ACHN renal 234% | A498 renal 142% | CCRF-CEM leukemia 125%

Clc1ccc2c(NCCNc3nc(Cl)nc4ccccc34)ccnc2c1
active: HCT-15 colon -67.5% | HT29 colon -91.5% | SNB-75 CNS -93.1% | SNB-19 CNS -49.9% | U251 CNS -92.1% | PC-3 prostate -45.7% | SK-MEL-5 melanoma -99.2% | UACC-62 melanoma -89.6% | LOX IMVI melanoma -89.4% | SK-MEL-28 melanoma -78.7% | SK-MEL-2 melanoma -73.2% | EKVX NSCLC -9.06% | SN12C renal -76.6% | UO-31 renal -95.6% | TK-10 renal -79.3% | ACHN renal -97.7% | CCRF-CEM leukemia -58.7%
inactive: A498 renal 92.3%

c1cncc(-c2nc3ccccc3[nH]2)c1
inactive: HCT-15 colon 111% | HT29 colon 102% | SNB-75 CNS 96.9% | SNB-19 CNS 111% | U251 CNS 104% | PC-3 prostate 89.7% | SK-MEL-5 melanoma 90.8% | UACC-62 melanoma 85.5% | LOX IMVI melanoma 94.4% | SK-MEL-28 melanoma 87% | SK-MEL-2 melanoma 106% | EKVX NSCLC 120% | SN12C renal 89.8% | UO-31 renal 82.3% | TK-10 renal 148% | ACHN renal 91% | A498 renal 84.4% | CCRF-CEM leukemia 110%

O=[N+]([O-])c1ccc(NS(=O)(=O)c2ccccc2)c2ccccc12
inactive: HCT-15 colon 46.8% | HT29 colon 57.5% | SNB-75 CNS 42.5% | SNB-19 CNS 48.4% | U251 CNS 37.5% | PC-3 prostate 53.2% | UACC-62 melanoma 22.7% | LOX IMVI melanoma 43.8% | SK-MEL-28 melanoma 37.5% | SK-MEL-2 melanoma 12.1% | EKVX NSCLC 38.2% | SN12C renal 44.5% | UO-31 renal 25.5% | TK-10 renal 53.1% | ACHN renal 63.6% | A498 renal 35.9% | CCRF-CEM leukemia 40.3% | MOLT-4 leukemia 38%
active: SK-MEL-5 melanoma 0.136%
